CCHFV vOTU inh: CCHFV vOTU protease inhibition | AID 651958 | hit rate 0.55% among 370,000 | inhibition, % at 11.5 µM | Pep-AMC fluorescence; in the data active = inhibition above about 30%; also: 0% = vehicle wells with enzyme and 100% = no enzyme wells
GDH-TPI counter-1: counter-screen for M. tuberculosis FBA inhibitors: GDH-TPI coupled enzymes; GDH-TPI coupled enzyme counterscreen, NADH absorbance; inhibition, % at 4.8 µM; hit rate 1.2% among 360,000; in the data active = inhibition above about 30%;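 also: 0% = DMSO wells and 100% = wells lacking the enzyme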
FBA Mtb inh: Mtb fructose-bisphosphate aldolase inhibition. P9WQA3. purified M. tuberculosis FBA, fluorescence read-out. inhibition, % at 1 µM. hit rate 2.3% among 360,000;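 also: 0% = vehicle and 100% = reference inhibitor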
RecA splice inh: inhibitors of M. tuberculosis RecA intein splicing; inhibition, % (concentration not given with the values); hit rate 0.75% among 290,000; AID 2221; cell-free RecA intein splicing, fluorescence; P9WHJ3; in the data active = inhibition above about 30%;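 also: 0% = vehicle wells and 100% = reference inhibitor control wells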
Mtb FBA inh conf: Mtb FBA inhibition, confirmed | shares compounds with FBA Mtb inh | inhibition, % at 1 µM | hit rate 78% among 5,600 | purified M. tuberculosis FBA, fluorescence read-out;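 also: 0% = vehicle wells and 100% = reference inhibitor wells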
GDH-TPI counter-2: inhibits GDH-TPI coupling enzymes, flagging Mtb FBA hits; inhibition, % at 1 µM; hit rate 81% among 5,600; GDH-TPI coupled enzyme counterscreen, fluorescence; shares compounds with FBA Mtb inh; in the data active = inhibition above about 10%
* = called active by the depositor; · = not tested or not shown; + = active, no number. Rows were chosen to be rich in hits. Some 4.2% of all compounds tested hit in one or more screens of this group. Rule as the data show it, unless noted: active = inhibition above about 27%; inactive = the rest.

SMILES	CCHFV vOTU inh	GDH-TPI counter-1	FBA Mtb inh	RecA splice inh	Mtb FBA inh conf	GDH-TPI counter-2
CCC(C)N(C(=O)Cn1c(=O)cnc2ccccc21)C1CCS(=O)(=O)C1 (stereo not given)	3	7	3	0	·	·
O=C(CSc1nc2nc(-c3cccs3)cc(C(F)(F)F)c2c(=O)[nH]1)NCc1ccco1	-108	7	95*	0	2	-8
Cc1cccc(NC(=O)NNC(=O)c2ccc3ccccc3c2O)c1	-26	6	29*	-3	81*	59*
COc1ccc(-c2oc3ccc(-c4ccc(OC)nc4)cc3c2-c2ccc(OC)cc2)cc1	22	-6	0	0	·	·
CCN(Cc1ccccc1)S(=O)(=O)c1cc2[nH]c(=O)c(=O)[nH]c2cc1C	0	20	28*	1	155*	111*
O=C(O)/C=C\C(=O)Nc1ccc(Oc2ccccc2)cc1	-13	0	-3	·	·	·
O=C1NC(c2ccccc2Cl)Nc2ccccc21 (stereo not given)	-59	-7	57*	-2	114*	100*
CCC1(c2ccc(F)cc2)NC(=O)N(CC(=O)N2CC(=O)Nc3ccccc32)C1=O (stereo not given)	-2	6	29*	0	163*	116*
C#CCOC(=O)CCCN1C(=O)c2cccc3cccc(c23)C1=O	-6	22	32*	·	156*	121*
CC1CCCC(C)N1CC(O)COC1CCC(C(C)(C)C)CC1 (stereo not given)	5	-6	29*	-1	112*	98*
CC(C)(c1ccc(O)cc1)c1ccc(O)c(C(=O)O)c1	-3	0	61*	·	60*	52*
O=C(CSc1nc(-c2ccco2)cc(C(F)(F)F)n1)Nc1ccc2c(c1)OCO2	2	16	-2	0	·	·
CCOC(=O)N1CCN(C(=O)c2cccn3c(=O)c4sccc4nc23)CC1	-106	53*	66*	·	9	-6
CCCC(=O)N1CCC1(C)C(=O)Nc1ccc(-n2cccc2)cc1 (stereo not given)	·	4	0	·	·	·
Cc1cc(=O)oc2c(O)c(O)ccc12	-8	4	2	·	·	·
COc1cccc(C=NNC(=O)c2ccncc2)c1O	-6	13	-6	·	·	·
COc1cc(C#Cc2c(-c3ccccc3)n(C)c3ccccc23)cc(OC)c1	-14	8	38*	8	4	-4
Cc1ccc(N2C(=O)N(CC(=O)N3c4ccccc4CC3C)C(=O)C2C)cc1 (stereo not given)	-3	-10	-1	·	·	·
CCOC(=O)Cc1cc(=O)n2[nH]c(C)c(-c3ccc(Cl)cc3)c2n1	5	11	62*	0	156*	110*
CC(=O)Nc1cc(-c2ccccc2Cl)cn2c(-c3ccc(S(C)(=O)=O)cc3)cnc12	-32	12	42*	·	+	183*
c1ccc2c(c1)OCCc1c-2[nH]c2ccccc12	-17	-4	47*	6	75*	55*
N#Cc1nc(-c2ccco2)oc1N1CCOCC1	-31	10	82*	-6	198*	160*
COc1ccc2oc(C(=O)OCC(=O)N3C(C)CCCC3C)c(C)c2c1 (stereo not given)	-15	-3	40*	4	41*	45*
CCCOc1ccc(C(F)(F)F)cc1NC(=O)C1CC(=O)N(Cc2ccco2)C1 (stereo not given)	23	6	-2	·	·	·
CCc1ccc(NC(=O)c2cc(S(=O)(=O)N3CCCC3)ccc2F)cc1	-4	-5	3	·	·	·
SMILES	CCHFV vOTU inh	GDH-TPI counter-1	FBA Mtb inh	RecA splice inh	Mtb FBA inh conf	GDH-TPI counter-2
C(=NN1CCCCCC1)c1ccccc1	-2	7	1	·	·	·
Nc1nc(=S)c2[nH]c(=S)[nH]c2[nH]1	10	18	0	·	·	·
CC(=O)OCCNc1cc(N2CCN(C)CC2)c2noc3c2c1C(=O)c1ccccc1-3	10	9	5	·	·	·
N#Cc1nc(-c2ccco2)oc1NCc1ccc(F)cc1	-10	3	40*	1	103*	84*
O=C(Nc1ccc(Cc2ccncc2)cc1)c1cccc([N+](=O)[O-])c1	10	1	-1	0	·	·
CN1CCN(C(=O)c2cccc(-c3cnc4cnc(-c5ccccc5Oc5ccccc5)cn34)c2)CC1	-23	5	36*	·	113*	102*
CN(C)c1ccc(-c2ccnc3c2CC(C)(C(=O)NCc2ccncc2)O3)cc1 (stereo not given)	-35	34*	60*	·	178*	145*
Cc1cc2nnc(SC(C)C)n2c2ccccc12	-9	15	28*	0	130*	103*
CCc1nc2c(OCc3cccc(Cl)c3)cccn2c1N(C)C(=O)CC(C)C	10	0	-1	·	·	·

Source: PubChem
